About 810 (0.41%) of roughly 200,000 compounds were called active. The sample holds actives, similar compounds and a random draw of the others, so the mix is not that of the screen. Cut-off read from the data, not from the text of the source: active = activation above about 19%; inactive = the rest.
Target: Peroxisome proliferator-activated receptor gamma (Homo sapiens) (UniProt P37231)
Assay: PPARgamma agonists recruiting SRC-1 coactivator, primary screen, biochemical (AID 631);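 note: 0% = DMSO and 100% = reference agonist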
Conditions: PPARgamma-SRC-1 coactivator recruitment biochemical assay; at 8 µM; active compounds read high

Chain of Peroxisome proliferator-activated receptor gamma (Homo sapiens) (P37231 whole entry, looked up): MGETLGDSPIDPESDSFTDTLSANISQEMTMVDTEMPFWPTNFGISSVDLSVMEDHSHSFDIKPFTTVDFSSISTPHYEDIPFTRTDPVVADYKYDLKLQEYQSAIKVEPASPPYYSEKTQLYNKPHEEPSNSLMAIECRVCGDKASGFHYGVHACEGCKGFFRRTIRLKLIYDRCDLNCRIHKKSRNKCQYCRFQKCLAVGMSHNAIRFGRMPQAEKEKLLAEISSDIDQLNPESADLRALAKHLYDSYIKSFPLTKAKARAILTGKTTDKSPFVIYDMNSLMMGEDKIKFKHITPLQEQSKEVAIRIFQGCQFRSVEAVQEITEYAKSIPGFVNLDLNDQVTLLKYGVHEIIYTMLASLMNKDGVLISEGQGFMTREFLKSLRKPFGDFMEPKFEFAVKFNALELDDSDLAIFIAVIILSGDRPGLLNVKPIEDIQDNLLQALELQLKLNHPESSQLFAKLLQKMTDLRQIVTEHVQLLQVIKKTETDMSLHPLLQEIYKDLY

activation, inactive:
COc1ccc(-c2ccc(CNCCCN3CCOCC3)o2)cc1Cl 10.2%, CCOC(=O)Cc1cc(=O)[nH]c(=O)[nH]1 1.2%, CCc1nnc(NC(=O)c2cccs2)s1 1.3%, Cc1ccc(C(=O)Cc2nnc(C)s2)cc1 -2.5%, Cc1ccc(/C=N/NC(=O)COc2ccccc2-c2ccccc2)cc1 2.1%, Cc1c(Cc2ccccc2)c(=O)oc2cc(OCC(N)=O)ccc12 -0.5%, CCN(CC)CCCNC(=O)CCc1ccccc1 3.3%, Cc1cc(NC(=O)COC(=O)COc2ccc(Cl)cc2C)c([N+](=O)[O-])cc1C -2.9%, Cn1c(CO)cnc1SCc1ccccc1 6.4%, CCC(C)(C)NC(=O)C(c1ccccn1)N(C(=O)c1csnn1)c1ccccc1 (centres undefined) 3.1%, O=C(NCCCN1CCN(c2ccc(F)cc2)CC1)Nc1ccc([N+](=O)[O-])cc1 11.9%, CCOc1ccc(N=Cc2c(O)n(-c3cccc(C)n3)c(=O)c3ccccc23)cc1 1.1%, COc1cc(C2C(C(=O)c3ccc(C)o3)=C(O)C(=O)N2Cc2cccnc2)ccc1O (centres undefined) -0.3%, COc1ccc(NS(=O)(=O)c2ccc(O)c(C(=O)OCC(=O)NC3CCCCC3)c2)cc1 4.7%, COc1ccc(C2c3[nH]c4ccccc4c3CCN2CCCn2cccn2)cc1C (centres undefined) -5%, O=C(Cc1ccccc1)NNS(=O)(=O)c1ccc([N+](=O)[O-])cc1 0.6%, COC(=O)NNC1=CC(=O)CC(C)(C)C1 5.4%, COc1ccc2c(c1)CCc1cn3ncc(C#N)c3nc1-2 2.5%, COc1cccc(NC(=S)NCc2ccco2)c1 -2.7%, COc1ccc(Cl)cc1C(=O)NCc1cn(C)nc1C 0.6%, Cc1ccc(-c2csc(SCC(=O)Nc3cc(C)on3)n2)cc1 -4%, O=C(O)Cc1sc(-c2ccc(C(=O)O)cc2)nc1-c1ccccc1 12.4%, CC(=O)Oc1ccc2c(C)c(CC(C)O)c(=O)oc2c1 (centres undefined) -0.8%, COc1ccc(/C=C/C2=CC(C)(C)NC(=S)N2)c(OC)c1 -5.6%, CC/C(=N\NC(=O)c1ccccc1Cl)c1ccc(Br)s1 4.2%, Cc1cc(C(F)(F)F)n2ncc(-c3ccccc3)c2n1 -0.8%, O=C(Nc1ccccc1Cl)c1ccccc1S(=O)(=O)c1ccccc1[N+](=O)[O-] 2.9%, CCOC(=O)N1CCC(NC(=O)COc2cc(=O)n(C)c3ccccc23)CC1 -0.7%, CCOc1ccc(N(CC(=O)NCCc2ccc(OC)cc2)S(C)(=O)=O)cc1 0.5%, COc1ccc(NS(=O)(=O)c2cc(NC(=O)CC(=O)c3ccc([N+](=O)[O-])cc3)ccc2C)cc1 2.2%, Cc1cccc(-c2ncc(CN3CCC(CO)(CCCc4ccccc4)CC3)cn2)c1 5.8%, Cc1nc2ccccc2cc1OCc1ccc(F)cc1 -0.6%, COc1cc(C(=O)NCc2nnc(SCC(=O)Nc3nc4ccc(C)cc4s3)o2)cc(OC)c1OC 4.6%, CC1(C)CN(c2ccc(-c3ccnc4ncnn34)cc2)C1=O -2.6%, Cc1cccc(NC(=S)N2CCC(O)CC2)c1C 1.3%, CC(=O)c1cccc(CN2CCC(CO)(Cc3ccccc3)CC2)c1 0%, O=C(Nn1cnc2ccccc2c1=O)c1ccccc1 12.8%, Cc1ccc(C(=O)CNc2ccc(F)cc2)cc1 -3.3%, Cc1cc(C)c2cc(CN(Cc3nnnn3Cc3ccc(F)cc3)C3CCCC3)c(=O)[nH]c2c1 2.6%, Cc1ccc(NC(=O)CSCC(=O)NC2CCCCC2)cc1 6.7%, Cc1cc(-c2ccc(/C=N/n3cnnc3)o2)c([N+](=O)[O-])cc1C -9.4%, c1csc(-c2nnc(COc3ccc4c(c3)OCO4)o2)c1 0.1%, Nc1nc(SCC(=O)NCCN2CCOCC2)nc2sc3c(c12)CCC3 6%, C=CCn1cc(-c2cccc(C(F)(F)F)c2)cc(C#N)c1=O 5.6%, CCCn1c(=S)[nH]c2ccc(C(F)(F)F)cc21 7.7%, Cc1cccc(C)c1NC(=O)C1(C)c2cccc[n+]2CC(=O)N1Cc1cccs1 (centres undefined) -2.9%, Cc1cccc(OCc2nnc(SCC(=O)N3CCN(C(=O)c4ccco4)CC3)n2C)c1C 5.6%, CCCOc1ccc(N/C=C/C(=O)C(C)(C)C)cc1 2.3%, COc1cc(NC(=O)COC(=O)c2cnc(C)cn2)c(C)cc1[N+](=O)[O-] -1%, CC(C)N(C(=O)Cn1cc(SCC(=O)N2CCCC2)c2ccccc21)C(C)C 5.8%, Cc1nc(SCc2ccc(F)cc2)c([N+](=O)[O-])[nH]1 5.8%, CCOC(=O)Cc1csc(SCC(=O)NC(C)C23CC4CC(CC(C4)C2)C3)n1 (centres undefined) -9%, CC(Sc1cccc[n+]1[O-])C(=O)Nc1cccc(S(=O)(=O)N2CCOCC2)c1 (centres undefined) -5.3%, CCOc1ccc(CCNC(=O)CSc2cc(=O)n(C)c3ccc(Cl)cc23)cc1OCC 12%, COc1ccccc1C1/C(=C(/O)c2ccc(OC(C)C)cc2)C(=O)C(=O)N1c1cc(C)on1 (centres undefined) 16.5%, O=C(Oc1ccc([N+](=O)[O-])cc1)c1ccc(Cl)c(S(=O)(=O)N2CCCCC2)c1 -9.6%, N#Cc1c(C(F)(F)F)cc(-c2ccc(Cl)cc2)nc1SCC(=O)O 3.2%, Cc1cc(C)cc(C(=O)N(CCc2ccccc2)C2=CC3CCC(C2)N3C)c1 (centres undefined) -4.8%, Clc1ccc(N/N=C/c2cccs2)nn1 4.4%, COc1ccc(CCN=C2SCC(=O)N2Cc2ccccc2)cc1OC -0.6%, CC(C)NC(=O)CSc1ccccc1C(=O)NCc1ccc2c(c1)OCO2 -1.4%, Cc1cc(C)c2nc(N3CCCC3)c(C#N)cc2c1 3.7%, Cc1ccc(C(=O)NCC(=O)O)cc1S(=O)(=O)N1CCCCC1 2.2%, Cc1ccsc1C1C(C#N)=C(N)OC2=C1C(=O)CC(C)(C)C2 (centres undefined) 11.2%, COc1ccc(-n2c(C)cc(C(=O)COC(=O)c3cc(OC)c(OC)cc3NC(=O)c3cccs3)c2C)cc1 8.5%, COc1ccc(/C(O)=C2\C(=O)C(=O)N(Cc3ccco3)C2c2ccc(OC)cc2OC)cc1 (centres undefined) 2%, CC(C)CC(CC(C)C)=NNC(=O)c1ccc(CSc2nncn2C)cc1 9.8%, COc1ccccc1CC(NC(C)=O)C(=O)NC1CCN(C(=O)Nc2ccccc2Cl)CC1 (centres undefined) 5.1%, CSc1nc2nc(-c3cccc(C(F)(F)F)c3)ccn2n1 3.3%, COc1cc(C2C(C(=O)c3ccc(C)o3)=C(O)C(=O)N2CCc2ccccc2)ccc1O (centres undefined) 4.9%, O=c1c2ccccc2c(-c2ccccc2)nn1Cc1ccccc1 1%, Cc1cnc(C(=O)N2CCCC(C(=O)c3ccc(C(F)(F)F)cc3)C2)cn1 (centres undefined) 5.6%, O=C(/C=C/c1cnc2ccccc2n1)NC1CCCCCC1 -0.4%, COC(=O)c1cc(OC)ccc1-c1ccc(OC)cc1 9.8%, CCCN1CNC(=S)N(CCc2ccccc2)C1 4%, Cc1cccc(NC(=O)c2ccc3nsnc3c2)c1C 4.5%, COC(=O)CSc1nccc(-c2cccs2)n1 4.8%, COC(=O)c1[nH]c2ccccc2c1NC(=O)CN1CCCc2ccccc21 0.3%, CNC(=O)c1[nH]cnc1C(=O)N[C@@H](CC(C)C)C(=O)OC(C)(C)C 5.5%, O=C(NNc1cc(Cl)ccc1Cl)c1cccnc1Cl 5%, N#C/C(C(=O)N1CCOCC1)=C1/SC(Cc2ccc(F)cc2)C(=O)N1c1ccccc1 (centres undefined) -4.4%, CC(=O)Nc1ccc(CN2CCN(Cc3ccc(F)c(F)c3)C(CCO)C2)cc1 (centres undefined) 3.4%

activation, active:
COC(=O)c1ccc(S(=O)(=O)c2ccc(C(=O)OC)s2)s1 26.8%, CC(=O)c1ccc(S(=O)(=O)N2CCN(c3nc4c(C)c(C)ccc4cc3C#N)CC2)cc1 27.9%, Cc1cc(C)c2cc(CN(Cc3cccs3)Cc3nnnn3CC3CCCO3)c(=O)[nH]c2c1 (centres undefined) 23.5%, O=C(O)Cc1sc(-c2ccccc2)nc1-c1cccs1 28.9%, Cc1nc(-c2ccccc2)sc1-c1nc(-c2ccccc2)ncc1S(=O)(=O)c1ccccc1 19.3%, Fc1ccc(COc2cccc(-c3n[nH]c(=S)o3)c2)cc1 61.7%, Cc1n[nH]c(=O)nc1N/N=C/c1cccs1 22.1%, OCC1(CCc2ccccc2)CCN(Cc2ccc3nsnc3c2)CC1 35.7%, Cc1ccccc1-c1n[nH]c(=S)n1/N=C/c1ccc(-c2ccccc2Br)o1 32.5%, Cc1ccc(NS(=O)(=O)c2cccs2)cc1S(=O)(=O)N1CCCCCC1 27.9%, CCOc1cccc(C(=O)Nc2nnc(-c3cccs3)s2)c1 41.8%, CCCOc1ccc(C2C(C(=O)c3ccc(C)o3)=C(O)C(=O)N2CCCn2ccnc2)cc1 (centres undefined) 25.1%, CCn1c(=O)cc(SCC(=O)NCc2ccc3c(c2)OCO3)c2ccccc21 21.9%, COC(=O)c1[nH]c2ccc(Br)cc2c1NC(=O)Oc1ccccc1 20.2%, COc1cc(C2CC(=O)N3CN(Cc4ccccc4)CSC3=C2C#N)ccc1OCc1ccccc1 (centres undefined) 19%, COc1ccc(/C(O)=C2/C(=O)C(=O)N(c3nc(C)c(C)s3)C2c2ccco2)cc1 (centres undefined) 22.1%, CN(C)c1ccc(N/C=C/C(=O)C(F)(F)F)cc1 31.5%

Reference: PubChem BioAssay AID631 (The Scripps Research Institute Molecular Screening Center, 2007)
